Molecules are shown by their SMILES. The campaign covered roughly 360,000 compounds. About 3,900 (1.1%) were called active. The sample holds actives, similar compounds and a random draw of the others, so the mix is not that of the screen. A number with no mark means an inactive call.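 The calls were made as follows: active = mean replicate inhibition score of at least 50 and every replicate individually at or above 50; inconclusive = only one of the two criteria met; inactive = mean below 50 and not all replicates reaching 50.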

A short description of the test: blockers of JRFL envelope-mediated fusion – HeLa-JRFL effector, CEM21 target cells, luciferase, primary screen (AID 651610).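 Also: 0% = plate neutral controls and 100% = maraviroc near 300 nM.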 Conditions: HeLa-JRFL Env/CEM21 cell fusion, hits give high values; at 16.7 µM unless noted.
Broadly, the inhibition is the drop in the measured response relative to a control, in per cent. Turning to `C[C@@H]1CN([C@H](C)CO)C(=O)Cc2cc(NC(=O)c3ccncc3)ccc2O[C@H]1CN(C)Cc1ccc(-c2ccccc2)cc1`, the inhibition was 18.5%. The same measure for `Cc1noc(C)c1-c1ccc(C(=O)NCc2ccncc2)c2occc12`: -7.55% [at 12.3 µM]. With `COc1ccc(CNC(=O)c2ccc(-c3cccnc3)c3ccoc23)cc1OC`, the inhibition was 55.1% [at 12.3 µM] (active). The same measure for `C[C@H](O)C#Cc1cnc2c(c1)C(=O)N([C@@H](C)CO)C[C@H](C)[C@@H](CN(C)C(=O)c1ccncc1)O2`: -14.6%. For `Cc1ccc2nc(-c3ccc(Br)cc3)cn2c1`, the inhibition was 34.5% [at 12.3 µM].

Consider `NC(c1csc(NC(=O)Nc2cccc(C(F)(F)F)c2)n1)C1CCCCC1` (stereo not drawn), for which the inhibition is 61% [at 12.3 µM] (active). In the case of `COc1ccc(-n2c(C)cc(C(=O)CSc3nnc(-c4cccs4)o3)c2C)cc1`, the inhibition was 89.2% [at 12.3 µM] (active). As for `O=C(NCc1ccc2c(c1)OCO2)C12CC3CC(CC(C3)C1)C2`, the figure is 8.77% [at 12.3 µM]. As for `CN1CCN(S(=O)(=O)c2cccc(C(=O)N3CCc4ccccc43)c2)CC1`, the inhibition was -15.7% [at 12.3 µM]. As for `COc1ccc(N(CC(=O)Nc2cccc3ccccc23)S(C)(=O)=O)c(OC)c1`, the figure is 4.71% [at 12.3 µM].

As for `CCCOc1ccc(N2C(=O)CC(N(CCc3ccc(S(N)(=O)=O)cc3)C(C)=O)C2=O)cc1` (stereo not drawn), the inhibition was 19.9% [at 12.3 µM].

Consider `COc1ccc(Oc2cn[nH]c2-c2ccc(OC)cc2O)cc1`, for which the inhibition is 4.87% [at 12.3 µM]. As for `C[C@H](CO)N1C[C@H](C)[C@@H](CN(C)C(=O)Nc2ccc(F)cc2)OCCCC[C@H](C)Oc2ccc(NC(=O)c3ccncc3)cc2C1=O`, the figure is -27.7%; as for `C[C@H]1CCCCO[C@@H](CN(C)C(=O)Nc2ccccc2)[C@@H](C)CN([C@@H](C)CO)C(=O)c2cc(NC(=O)Nc3ccc(F)cc3)ccc2O1`, -14%; as for `CCOC(=O)C1=CC[C@@H](c2ccccc2)N(S(=O)(=O)c2ccc(C)cc2)[C@H]1c1ccc(CC)cc1`, 44.3% [at 12.3 µM].

With `Cc1noc(C)c1NC(=O)N[C@@H]1C=C[C@H](CC(=O)N2CCCCC2)O[C@H]1CO`, the inhibition was 7.13%. The same measure for `C[C@@H]1CN([C@H](C)CO)C(=O)c2cc(-c3ccccc3F)cnc2O[C@H]1CN(C)C(=O)NC1CCCCC1`: -1.88%; for `C[C@@H]1CN([C@H](C)CO)C(=O)c2c(c3ccccc3n2C)-c2ccccc2CO[C@H]1CN(C)C(=O)c1ccncc1`: 1.26%. As for `CNC(=O)C[C@@H]1CC[C@H]2[C@H](COc3ccc(NC(=O)C4CC4)cc3C(=O)N2C)O1`, the figure is 12%; as for `C[C@@H]1CN([C@H](C)CO)C(=O)c2cc(C#CC3(O)CCCC3)cnc2O[C@H]1CN(C)C(=O)C1CCC1`, 1.03%; as for `COc1ccccc1-c1cnc2c(c1)C(=O)N([C@@H](C)CO)C[C@H](C)[C@H](CN(C)C(=O)c1ccncc1)O2`, 2.54%. As for `COc1cccc(S(=O)(=O)N(C)C[C@@H]2Oc3ncc(-c4cccc(C(=O)N(C)C)c4)cc3C(=O)N([C@H](C)CO)C[C@H]2C)c1`, the figure is 3.38%; as for `O=c1[nH]c2cccnc2n(CCNc2ncc(C(F)(F)F)cc2Cl)c1=O`, -11.9% [at 12.3 µM]; as for `CC1CCN(C(=O)c2cc3nc(C4CC4)cc(C(F)(F)F)n3n2)CC1`, 12.6% [at 12.3 µM]. Consider `CCOC(=O)C1=C(CN2CCc3ccccc32)NC(=O)NC1c1cccc([N+](=O)[O-])c1` (stereo not drawn), for which the inhibition was 64.3% [at 12.3 µM] (active).

Take `CCc1c(C)nc(SCC(=O)NC2CCCC2)[nH]c1=O`: the inhibition is -1.14% [at 12.3 µM]. In the case of `COc1ccc(C(C)(C)C)cc1NC(=O)CN(C)C1=NS(=O)(=O)c2ccccc21`, the inhibition was 64.3% [at 12.3 µM] (active).

On to `O=S1(=O)c2c(cccc2N2CCCCC2)O[C@H](COCc2ccccc2)CN1C1CC1`, for which the inhibition was 102% [at 12.3 µM] (active). As for `C[C@H](CO)N1C[C@H](C)[C@H](CN(C)C(=O)NC2CCCCC2)OCCCC[C@H](C)Oc2ccc(NC(=O)Nc3ccc4c(c3)OCO4)cc2C1=O`, the figure is 18.2%; as for `C/C=C/c1cnc2c(c1)C(=O)N([C@@H](C)CO)C[C@@H](C)[C@H](CN(C)C(=O)c1cnccn1)O2`, 4.56%. The same measure for `COC(=O)COc1cccc2c(=O)n(CC(=O)NCc3ccccc3)ccc12`: -188% [at 12.3 µM]; for `CSCc1nnc(NC(=O)c2ccc(S(=O)(=O)N3CCCCC3C)cc2)o1` (stereo not drawn): -0.826% [at 12.3 µM]. As for `Cc1ccc(-n2c(O)c(C=Nc3ccc(S(=O)(=O)Nc4ncccn4)cc3)c3ccccc3c2=O)cc1C`, the figure is 65% [at 12.3 µM] (active); as for `COc1ccccc1S(=O)(=O)N(C)C[C@@H]1Oc2cc(C#CCC3CCCC3)ccc2S(=O)(=O)N([C@H](C)CO)C[C@H]1C`, 34.8%; as for `C[C@H](CO)N1C[C@H](C)[C@@H](CN(C)CC2CCOCC2)Oc2ncc(C#Cc3ccc(F)cc3)cc2C1=O`, 7.54%. Turning to `CCN(CC)CCN(C(=O)c1ccc(N2C(=O)CCC2=O)cc1)c1nc2cc3c(cc2s1)OCO3`, the inhibition is 13.5% [at 12.3 µM]. Regarding `C[C@H](O)C#Cc1cnc2c(c1)C(=O)N([C@H](C)CO)C[C@@H](C)[C@H](CN(C)CC1CCCCC1)O2`, the inhibition was -6.75%. Consider `O=C(Cc1ccc(-n2c(=O)c3sccc3n(Cc3ccc(F)cc3)c2=O)cc1)NCc1ccco1`, for which the inhibition was 0.234% [at 12.3 µM]. For the compound `O=C(CN(c1cc(C(F)(F)F)ccc1Cl)S(=O)(=O)c1ccccc1)NCc1cccnc1`, the inhibition is 85.1% [at 12.3 µM] (active). As for `C[C@H](CO)N1C[C@H](C)[C@@H](CN(C)S(=O)(=O)c2ccc(F)cc2)Oc2c(NC(=O)Nc3ccccc3)cccc2C1=O`, the figure is -4.04% [at 12.3 µM]; as for `CC1(C(=O)N/N=C/c2cc3c(cc2Br)OCO3)CC1(Br)Br` (stereo not drawn), 102% [at 12.3 µM] (active); as for `Cc1ccccc1N1CCN(C(=O)c2cccnc2)CC1`, 6.64% [at 12.3 µM]. The same measure for `CC(Nc1ccc([N+](=O)[O-])cc1[N+](=O)[O-])c1ccccc1` (stereo not drawn): -0.676% [at 12.3 µM].
